SKKanGAS inh: inhibitors of SKKanGAS S. pyogenes growth in kanamycin (SK-promoter or general growth effect); BacTiter-Glo, 6 h; inhibition, % at 7.5 µM; 300,000 compounds, 1.3% hits;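 active means mean replicate score, as percent of positive control median, at least 50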;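 further: strain carries kanamycin resistance gene driven by streptokinase promoter and grows in 40 µg/ml kanamycin; loss of luminescence reflects streptokinase promoter inhibition or plain growth inhibition; 0% = median of DMSO wells and 100% = positive control at its reference dose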
Beta cell apopt: beta cell apoptosis inhibition. INS-1E cytokine-induced death, ATP luminescence, 48 h; percent of positive-control rescue, neutral wells zero. protection from apoptosis, % (no concentration beside the values). 300,000 compounds, 0.8% hits;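 active means Every replicate reaches about 75%, or at least half do and their mean reaches it too, limit read from the data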;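 further: 0% = cytokine-treated negative control wells and 100% = positive control rescue; higher means more ATP so stronger rescue from cytokine killing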
MPTP block: inhibitors of mitochondrial permeability transition pore; isolated mouse mitochondria, Ca2+ swelling absorbance, 30 min; inhibition, % at 10 µM; 360,000 compounds, 1.4% hits;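 active means inhibition of 50% or more, scaled per plate between neutral and stimulator controls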;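 further: 0% = DMSO wells given calcium and 100% = 1 mM EGTA wells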
Mdm2-MdmX inh: human Mdm2/MdmX binding inhibition | SaOS-2 split-luciferase Mdm2/MdmX complementation, luminescence | inhibition, % at 8 µM | 330,000 compounds, 3% hits | AID 485346;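 active means inhibition of at least 50% at 8 µM in the primary screen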
Calb FLC: affects C. albicans growth with fluconazole. C. albicans CaCi-2 (fluconazole-resistant clinical isolate) + fluconazole, Alamar Blue growth, 48 h. growth inhibition, % (no concentration beside the values). 300,000 compounds, 0.57% hits;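 active means growth inhibition above about 58% in most replicates, limit read from the data, passing the limit was not always enough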;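 further: all wells also contain fluconazole at 8 µg/ml as a sub-toxic cotreatment; 0% = median of DMSO wells and 100% = median of geldanamycin control wells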
CSC inhib: blocks cancer stem cells. cancer stem cell-like cells viability, luminescence. inhibition, % at 7.5 µM. 300,000 compounds, 1.1% hits; in the data active means inhibition above about 75%; tested in HMLE shEcad cells
Rh123 counter: membrane potential counter-screen of mitochondrial pore inhibitors | inhibition, % at 10 µM | 5,000 compounds, 78% hits | AID 624504 | isolated mitochondria, Rhodamine 123 fluorescence | shares compounds with MPTP block; in the data active means inhibition above about 22%;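 further: 0% = DMSO vehicle and 100% = positive control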
MPTP swell DR: dose response confirmation of mitochondrial permeability transition pore inhibitors; shares compounds with MPTP block; isolated mitochondria swelling, absorbance; IC50, µM; 780 compounds, 58% hits; AID 651561; in the data active means IC50 below about 20 µM
MPTP cs DR: counter-screen for mitochondrial permeability transition pore inhibitors, dose response; shares compounds with MPTP block; isolated mitochondria counterscreen, fluorescence read-out; IC50, µM; 780 compounds, 49% hits; AID 651564; in the data active means IC50 below about 80 µM
The depositor's hits bear a star; ? = inconclusive; nt = not tested or not shown. Compounds with a hit are over-represented: about 5.4% of the library has one in this group of screens.

SMILES	SKKanGAS inh	Beta cell apopt	MPTP block	Mdm2-MdmX inh	Calb FLC	CSC inhib	Rh123 counter	others
c1cc2c(cnc3cscc32)s1	0.8	-10.9	-0.8	7.2	-19.8	-5.0	nt
COc1ccccc1C(=O)NC(=O)COC(=O)Cc1ccccc1[N+](=O)[O-]	1.4	-0.3	-1.1	25.7	nt	-11.5	nt
O=C(CCc1nnc(C2CCCCC2)o1)N1CCCCC1CCn1cccn1 (configuration not stated)	1.6	-4.1	-0.1	14.7	-6.8	-3.2	nt
CCOC(=O)c1c(C)n(C)c2cc(CN(C)C)c(O)c(S(=O)(=O)c3ccccc3)c12	-4.7	nt	0.2	9.7	-7.4	-10.4	nt
CC(C)C(=O)Nc1cccc(NC(=S)NC(=O)c2ccccc2Cl)c1	-4.7	4.1	2.4	3.1	21.4	6.7	nt
O=C(NNc1cc(C(F)(F)F)nc2ccccc12)Nc1cccc(Cl)c1	4.1	9.1	67.2*	25.1	-0.9	0.3	70.4*
CC(C)CC1=NN2C(=N)/C(=C\c3coc4ccccc4c3=O)C(=O)N=C2S1	14.1	nt	85.9*	nt	6.3	nt	81.5*
O=C(N/N=C/C1CC=CCC1)c1ccccc1O (configuration not stated)	7.2	4.7	4.5	-3.0	-4.3	-6.3	nt
Nc1nc2ccccc2n1Cc1ccc(Cl)c(Cl)c1	2.7	29.1	9.5	6.9	14.6	6.7	nt
Cc1ccc(NC(=O)C2CCN(S(=O)(=O)c3ccc(N4CCCC4=O)cc3)CC2)cc1Cl	3.2	122.0*	101.6*	29.2	-5.1	0.2	108.0*
CCOC(=O)c1c(NC(=O)CSc2nc3ccc(OC)cc3[nH]2)sc2c1CC(C)(C)NC2(C)C	-1.1	-2.7	0.3	44.2	-0.3	-5.7	nt
CCOc1cccc(CN2CCC(CCC(=O)NC3CC3)CC2)c1O	-7.2	2.0	1.0	-21.8	0.3	17.9	nt
CC(C)NC(NC(=O)/C=C/c1ccccc1)C(Cl)(Cl)Cl (configuration not stated)	19.2	2.8	-1.3	15.5	13.9	nt	nt
CCN(CC)S(=O)(=O)c1cccc(NC(=O)CSc2nc3ccccc3[nH]2)c1	-0.6	-3.2	65.2*	1.2	17.4	10.5	33.3*
COC(=O)c1ccc(C2N=C(c3cccs3)CC(c3ccccc3O)N2)cc1 (configuration not stated)	15.1	20.5	51.8*	38.2	2.8	55.7	88.2*
O=C(CNc1cccc(S(=O)(=O)N2CCCC2)c1)Nc1ccc(C(F)(F)F)cc1	-1.1	24.8	51.8*	-2.3	-0.3	9.9	85.2*
COC(=O)c1[nH]c2ccc(Br)cc2c1NC(=O)CN1CCCCC1CCO (configuration not stated)	-1.1	-0.8	-0.6	-18.9	11.8	-4.7	nt
Cc1nnsc1SCCNC(=O)Nc1ccc(Cl)cc1	26.5	9.9	88.1*	-22.0	0.8	2.3	90.2*
Nc1nc(-c2ccc(Br)s2)c(Br)s1	10.3	-5.1	0.8	-8.4	-0.2	0.8	nt
O=C(N/N=C1\CC(c2ccccc2)Oc2ccccc21)c1ccc(O)cc1 (configuration not stated)	32.8	-1.9	0.1	-9.2	25.2	11.9	nt
CCCOc1cccc(-c2cc(C(=O)N/N=C/c3cccnc3)c3ccccc3n2)c1	nt	4.7	0.1	26.0	37.1	-9.6	nt
CCC(O)(CC)C(=O)N/N=C/c1cc(Br)cc(Br)c1O	89.2*	28.3	83.1*	43.4	6.4	?	45.6*
COc1cccc(C(=O)NNC2=C(C(=O)C(F)(F)F)CCC2)c1	-1.9	0.8	62.6*	23.1	-27.3	23.9	45.3*
COc1cc(NS(=O)(=O)c2ccc(C)cc2C)cc(OC)c1OC	-2.5	nt	83.7*	36.2	-0.9	9.6	71.7*
C=CCn1c(C(CC)CC)nc2ccccc21	1.6	-3.8	5.9	3.2	0.6	-7.7	nt
SMILES	SKKanGAS inh	Beta cell apopt	MPTP block	Mdm2-MdmX inh	Calb FLC	CSC inhib	Rh123 counter	others
COc1ccccc1C(=O)N1CCN(C(=O)c2ccncc2)CC1	-1.8	0.4	-0.3	28.2	-9.4	4.0	nt
O=C(NNC1=C(C(=O)C(F)(F)F)CCC1)c1ccc(Br)cc1	106.4*	6.4	93.0*	39.8	92.2*	106.7*	74.6*
COC(=O)C1=C(C)N(CC2CC2)C(=O)N[C@H]1c1ccccc1	0.3	-0.7	0.2	-3.2	2.3	-1.1	nt
Clc1ccc(-c2nc3ccccc3nc2-c2ccccc2)cc1	-5.6	2.0	55.0*	-23.3	-28.2	31.2	-6.2	MPTP swell DR=18.6*;MPTP cs DR=>80
O=C(NNc1nc2ccc(F)cc2s1)c1cccc(F)c1	3.6	48.5	92.2*	37.3	44.5	62.6	75.6*
Oc1ccc(C[C@H]2CNCCN2CCc2cccc3ccccc23)cc1	-5.3	-2.7	75.6*	37.2	-7.8	2.2	-8.5	MPTP swell DR=4.75*;MPTP cs DR=>80
N#C/C(=C(/O)c1ccc(F)cc1)c1nc2ccccc2s1	27.4	14.1	78.4*	-5.9	52.5	-2.7	96.1*
CC(=O)Nc1ccc(S(=O)(=O)N2CCN(c3ccc(C)c(Cl)c3)CC2)cc1	-16.1	-1.3	0.3	19.3	-3.6	8.8	nt
O=c1c2ccccc2nc(N/N=C/c2ccc(O)cc2)n1O	14.7	-1.1	-8.7	-9.8	-7.9	-13.0	nt
CN(C)S(=O)(=O)c1cccc(NC(=O)CSc2ncnc3ccccc23)c1	-7.3	-2.6	84.2*	14.6	7.9	6.0	66.4*
CC1Sc2ccc(S(=O)(=O)N3CCC(C(=O)Nc4ccc(Cl)cc4)CC3)cc2NC1=O (configuration not stated)	-6.2	112.6*	98.7*	38.7	-6.3	-13.8	99.8*
OC(c1cccc(OCc2ccccc2)c1)c1nnc(-c2ccccc2)o1 (configuration not stated)	16.8	50.1	104.4*	8.7	-6.7	-6.6	95.5*
Cc1ccc(C(=O)NNC(=O)c2ccco2)cc1	2.8	0.1	-1.9	-15.6	11.9	3.9	nt
COc1ccc(-c2nnc(-c3ccc(F)cc3)o2)cc1	-14.6	0.4	-1.2	-116.1	-5.1	-1.3	nt
COc1ccc(NS(=O)(=O)c2ccc3c(c2)OCCO3)cc1OC	-1.2	66.4	84.8*	21.0	1.2	-2.8	85.8*
O=S(=O)(NCCN1CCOCC1)c1ccc(Oc2ccccc2Cl)cc1	-2.9	4.8	75.4*	8.5	-3.1	6.9	34.8*
CCc1nn2c(=O)cc(COc3ccc(/C=C4\C(=N)N5N=C(CC(C)C)SC5=NC4=O)cc3)nc2s1	12.0	4.3	nt	19.9	-6.1	4.6	nt
O=S(=O)(c1ccccc1)N1CCN(c2cc(-c3ccccc3)nc3ncnn23)CC1	6.7	29.4	82.0*	-15.2	-4.7	nt	78.4*
Cc1ccc(N(C)C(=O)c2ccc3c(Cl)c4c(nc3c2)CCC4)cc1C	6.2	5.2	-1.7	-3.0	-4.9	nt	nt

Source: PubChem BioAssay
